The list is not random: actives were taken first. Their share in the collection is about 3.2%.
A3G deaminase – APOBEC3G DNA deaminase inhibitors, primary screen, biochemical, fluorescence, single-stranded DNA substrate, uHTS; recombinant A3G, ssDNA deamination FAM/TAMRA fluorescence; AID 493012, 2011; inhibition, % at 20 µM; 330,000 compounds, 0.28% hits;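 active means inhibition of at least 40% at 20 µM, with no more than 30% in the related APOBEC3A deaminase screen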;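 further: plate controls were DMSO wells with A3G for no effect and wells lacking A3G enzyme for full effect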
Target sequence (Q9HC16 whole entry, looked up): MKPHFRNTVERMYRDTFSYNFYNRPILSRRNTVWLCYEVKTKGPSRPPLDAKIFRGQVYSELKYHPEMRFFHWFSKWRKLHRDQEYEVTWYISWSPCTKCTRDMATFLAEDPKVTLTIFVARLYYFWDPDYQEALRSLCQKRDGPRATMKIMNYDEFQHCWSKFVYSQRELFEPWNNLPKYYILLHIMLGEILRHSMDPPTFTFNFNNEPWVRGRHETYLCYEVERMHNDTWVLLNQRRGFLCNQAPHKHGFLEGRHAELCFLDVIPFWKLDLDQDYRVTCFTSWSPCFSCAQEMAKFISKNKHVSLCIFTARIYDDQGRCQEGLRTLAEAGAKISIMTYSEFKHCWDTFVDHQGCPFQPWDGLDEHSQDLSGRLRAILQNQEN
AHR activator – AHR activators, primary screen, cell-based, luminescence, luciferase reporter, human; Aryl hydrocarbon receptor (Homo sapiens), P35869; AHR-responsive luciferase reporter cells; activation, % at 5 µM; 320,000 compounds, 2.5% hits; in the data active means activation above about 47%;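 further: 0% = vehicle wells and 100% = reference agonist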
A3A deaminase – APOBEC3A ssDNA deaminase inhibitors, primary screen, selectivity assay for APOBEC3G inhibitor project, biochemical, FAM/TAMRA oligo cleavage fluorescence; DNA dC->dU-editing enzyme APOBEC-3A (Homo sapiens), P31941; recombinant A3A, FAM/TAMRA ssDNA deamination fluorescence; inhibition, % at 20 µM; 330,000 compounds, 0.41% hits; AID 493011, 2011;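 active means at least 40% inhibition at 20 µM here, with at most 30% in a related deaminase screen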;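 further: plate controls were A3A with DMSO for no effect and wells lacking A3A enzyme for full effect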
Target sequence (P31941 whole entry, looked up): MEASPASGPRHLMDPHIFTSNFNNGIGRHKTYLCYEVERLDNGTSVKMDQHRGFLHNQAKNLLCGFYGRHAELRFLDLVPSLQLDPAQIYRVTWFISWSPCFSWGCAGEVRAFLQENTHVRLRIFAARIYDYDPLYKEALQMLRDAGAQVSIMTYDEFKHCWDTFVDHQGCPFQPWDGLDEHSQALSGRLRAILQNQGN
NTR1 agonist – agonists of human NTR1, primary screen, imaging, U2OS cells, beta-arrestin-GFP, high content. Neurotensin receptor type 1 (Homo sapiens), P30989. NTR1-U2OS beta-arrestin-GFP spot imaging, agonist mode. activation, % at 20 µM. 330,000 compounds, 0.17% hits. AID 493036, 2011;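 active means activation at or above 40% of the spot to cytoplasm intensity ratio, with at least 20 cells analyzed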;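 further: 0% = DMSO without peptide and 100% = 100 nM NTR1 peptide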
AHR act confirm – AHR activators, confirmation, cell-based, luminescence, luciferase reporter, human | activation, % at 9 µM | shares compounds with AHR activator | 2,300 compounds, 87% hits | AID 2845, 2010 | human cells, AHR-responsive luciferase reporter; in the data active means activation above about 49%;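 further: HepG2 hepatoma cells carrying a DRE-driven firefly luciferase reporter; 0% = vehicle wells and 100% = reference agonist wells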
PXR act counter – human PXR activators, counter-screen for AHR activator project, cell-based, luciferase luminescence; 2,300 compounds, 88% hits; activation, % at 11.6 µM; cell-based PXR reporter; shares compounds with AHR activator; in the data active means activation above about 11%;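 further: human hepatoma DPX-2 cells expressing full-length human PXR; 0% = DMSO and 100% = reference agonist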
Active calls of the source: *.

SMILES | A3G deaminase | AHR activator | A3A deaminase | NTR1 agonist | others
COC(=O)C1=C(c2ccc(OC(F)(F)F)cc2)C[C@@H]2CC[C@H]1N2C(=O)NC(C)C | -9.6 | -1.2 | -1.8 | -0.9
COc1ccccc1N=Cc1c(O)n(C)c(=O)n(C)c1=O | -1.2 | 73.3* | 0.6 | -1.2
COc1ccc2c(c1)CC1(CN2C)C(=O)NC(=O)N(c2ccc(C)cc2)C1=O (configuration not stated) | -3.7 | 52.1* | -4.5 | -0.3
Nc1c2c(nc3sc4c(c13)CCCC4)CCCCC2 | -4.2 | 57.9* | 0.4 | 6.7
C/C=C1/CC(C)C(C)(O)C(=O)OCC2CCN3CCC(OC1=O)C23 (configuration not stated) | -8.3 | -2.5 | -0.8 | 0.2
Cc1cccc(C(=O)NC(Oc2ccccc2)C(Cl)(Cl)Cl)c1 (configuration not stated) | -1.2 | 50.2* | 1.9 | 0.7
Clc1ccccc1NC1=NCCCS1 | -1.6 | -0.7 | -0.5 | 0.9
COc1ccc(OC)c(-n2c(O)c(C=Nc3c(C)n(C)n(-c4ccccc4)c3=O)c(=O)[nH]c2=S)c1 | 0.0 | 1.8 | -6.5 | -1.4
Fc1ccc(Cn2nnnc2CN2CCC(n3nnc4cc(C(F)(F)F)ccc43)CC2)cc1 | -3.2 | 0.3 | 1.7 | 0.2
Clc1ccccc1Nc1ncnc(-n2cccc2)n1 | 0.1 | 101.4* | -0.7 | 1.4
O=c1c2ccccc2nc(-c2ccccc2)n1-c1ccccc1O | -2.5 | 63.5* | -4.5 | -0.6
CC(N)Cc1c[nH]c2ccc(OCc3cccs3)cc12 (configuration not stated) | -5.5 | 80.3* | -1.6 | -1.4 | AHR act confirm=50.5*;PXR act counter=11.1*
CCOC(=O)c1c(C)n(CCOC)c2ccc(O)cc12 | -3.6 | 91.7* | -0.3 | 0.6 | AHR act confirm=79.7*;PXR act counter=19.0*
CC(C)(C)c1ccc(O)c(N=Cc2c(O)ccc3ccccc23)c1 | 13.3 | 64.4* | -4.5 | -1.2
Cc1cccc(N2C(=O)NC(=O)C3(Cc4cc(C)ccc4N(C)C3)C2=O)c1 (configuration not stated) | -4.5 | 38.0 | 1.3 | -0.7
CCN1CCN(C(=O)COc2cc(=O)n(CC)c3ccccc23)CC1 | -0.5 | 10.4 | 2.7 | 0.7
O=c1[nH]c(=S)n(C2CC2)c(O)c1C=Nc1ccc2c(c1)OCO2 | -1.8 | 14.1 | -1.5 | 1.8
CCN(C(=O)COC(=O)c1cn(C)c2ccccc12)c1ccc(F)cc1 | -3.9 | 5.8 | -1.6 | -0.5
CN1c2ccc([N+](=O)[O-])cc2CC2(C(=O)NC(=O)N(c3ccc(Br)cc3)C2=O)C1c1ccccc1 (configuration not stated) | -5.1 | 75.7* | 2.7 | 7.4
CC1CCC2[C@@H](C)C(=O)OC3O[C@]4(C)CCC1C32OO4 (some centres not stated) | -7.7 | -1.3 | -2.1 | -0.2
O=C1NC(=O)C(=Cc2ccc(-c3ccc(Cl)cc3)o2)C(=O)N1 | -3.1 | 2.2 | -1.5 | 40.7*
O=c1c2ccccc2nc(-c2ccccc2)n1-n1cccc1 | -2.2 | 74.2* | 1.8 | 2.1
O=C1NC(=O)C2(Cc3ccccc3N3CCCC32)C(=O)N1c1ccccc1 (configuration not stated) | -11.1 | 23.5 | -3.0 | -0.6
COC(=O)C(O)(c1ccc(N=Cc2ccccc2O)c(C)c1)C(F)(F)F (configuration not stated) | -6.8 | 0.5 | -4.2 | 1.2
Cc1cc(OCC(=O)NCc2ccncc2)c2c3c(c(=O)oc2c1)CCCC3 | -0.8 | 63.6* | 0.4 | 1.9
SMILES | A3G deaminase | AHR activator | A3A deaminase | NTR1 agonist | others
CN(C)C(=O)Oc1ccc(Br)cc1C(=O)Nc1ccc(F)c(Cl)c1 | -4.4 | 66.9* | -3.4 | 2.4
COC(=O)C1=C(c2ccc(-c3ccccc3)c(F)c2)C[C@@H]2CC[C@H]1N2C(=O)N1CCCC1 | -7.2 | -1.7 | -1.4 | 1.7
CCOP(=O)(OCC)C(NC(=O)c1cccc(C)c1)C(Cl)(Cl)Cl (configuration not stated) | -1.3 | -1.5 | -4.6 | 0.2
C[C@]12CC[C@@H]3c4ccc(O)c(O)c4CC[C@H]3[C@@H]1CC[C@@H]2O | 63.9* | 0.0 | -0.9 | 3.3
C[C@]12CC[C@H]3[C@@H](CCC4=CC(=O)CC[C@@H]43)[C@@H]1CC[C@@H]2O | -0.6 | 0.1 | -0.7 | -1.6
CCOC(=O)c1c(C)n(Cc2ccco2)c2c1cc(O)c1ccccc12 | -0.7 | 51.3* | 2.0 | 6.4
COc1ccc2c(c1)CC1(CN2C)C(=O)NC(=O)N(c2ccc(F)cc2)C1=O (configuration not stated) | -5.3 | 72.3* | -0.7 | 2.8
O=c1c2ccccc2nc(-c2ccccc2)n1-c1ccccc1 | -5.1 | 0.0 | -1.4 | -1.2
O=c1c2ccccc2nc(/C=C/c2ccccc2O)n1-c1ccccc1O | -7.8 | 47.1* | -1.4 | -1.3
FC(F)(F)c1ccc2c(c1)ncn2C1CCN(Cc2nnnn2C2CCCCC2)CC1 | -6.0 | 55.6* | 0.2 | 1.1
Clc1ccc(-c2nc3ccc(Cl)cn3c2CN2CCOCC2)cc1 | -1.6 | 62.1* | -0.3 | 1.1
COC(=O)C1=C(c2ccc(OCc3ccccc3)cc2)C[C@@H]2CC[C@H]1N2C(=O)NCc1ccc([N+](=O)[O-])cc1 | -2.6 | -0.1 | -2.5 | 0.8
CCCOC(=O)c1ccc(-[n+]2c(-c3ccccc3)cc(-c3ccccc3)cc2-c2ccccc2)cc1 | -5.3 | -4.6 | 0.7 | 40.0*
O=c1[nH]c(O)c(/C=C2/C=CC(c3cc(Cl)ccc3Cl)=N2)c(=O)[nH]1 | -5.4 | 0.2 | -2.6 | 46.2*
O=C1NC(=O)C(=Cc2ccc(-c3ccc(S(=O)(=O)N4CCOCC4)cc3)o2)C(=O)N1 | -4.7 | 0.1 | 1.4 | 22.7
CC(=NCc1ccco1)c1c(O)n(-c2ccc(Cl)cc2)c(=O)[nH]c1=O | -0.7 | -5.7 | 2.9 | 2.6
CCn1c(=O)cc(OCC(=O)N2CCN(Cc3ccc4c(c3)OCO4)CC2)c2ccccc21 | -4.5 | 54.9* | -6.4 | 1.7
CCS(=O)(=O)Nc1cccc(C(=C2CCCCC2)c2cnc[nH]2)c1 | -6.7 | 57.9* | 0.7 | 6.0
N#CC(C#N)=C(C#N)c1ccc(Nc2ccccc2)cc1 | -4.5 | -2.5 | -0.9 | 0.6
CC1=Nc2ccccc2/C1=C/c1c(O)[nH]c(=O)[nH]c1=O | 2.0 | 14.3 | 0.7 | -0.1
CC(=O)O[C@]1(C)C(=O)OC/C2=C/CN(C)CCC(OC(=O)[C@@](O)(C(C)O)C[C@H]1C)C2=O (some centres not stated) | 6.4 | 0.3 | 1.8 | 1.7
